Reference: PubChem BioAssay (Tox21)
Records with an inconclusive call do not appear. Where a call stands in place of a potency, no number is given. Calls of active or inactive are those of the source. The call rests on the fitted dose curve; in most records, active means well fitted activation curve with a large enough effect in the signal ratio in the repeat runs (not every such curve was filed as active); inconclusive means weak or mixed curves; inactive means flat fitted curve, though single readings scatter; the % refers to the signal ratio.

Assay: p53 small molecule agonists, cell-based qHTS assay (AID 1963582)
Conditions: HCT-116 p53RE-bla reporter, beta-lactamase FRET ratio, 16 h; series mostly up to 66 µM
Outline: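 p53RE-bla beta-lactamase reporter cells rested 5 h at 37 C/5% CO2, then received compounds in DMSO by pin transfer and were incubated 16 h at 37 C. LiveBLAzer B/G FRET substrate was loaded for 2 h at room temperature before fluorescence reading.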

COc1cc(CC(C)N)cc(OC)c1OC (stereo not drawn)
Potency: inactive

NC1=NC(=O)C(c2ccccc2)O1 (stereo not drawn)
Potency: inactive

CC(CC(C#N)(c1ccccc1)c1ccccc1)N(C)C (stereo not drawn)
Potency: inactive

CCOC(=O)c1ncn2c1CN(C)C(=O)c1c(I)cccc1-2
Potency: inactive

S=C=Nc1cccc2ccccc12
Potency: inactive

CCOC(=O)C(Cl)C(C)=O (stereo not drawn)
Potency: inactive

C[N+](C)(C)CCCl
Potency: inactive

CNC(=O)Oc1ccccc1C(C)C
Potency: inactive

O=C1OC(CCN2CCCCC2)OC1(c1ccccc1)c1ccccc1 (stereo not drawn)
Potency: inactive

CC[N+]1(C)CCCC(OC(=O)C(O)(c2ccccc2)c2ccccc2)C1 (stereo not drawn)
Potency: inactive

CC(C)=CCOc1c2occc2cc2ccc(=O)oc12
Potency: inactive

CCCCC(CC)COC(=O)OOC(C)(C)C (stereo not drawn)
Potency: inactive

CC(C)(C)OO
Potency: inactive

O=[N+]([O-])c1ccc2c3c(cccc13)CC2
Potency: inactive

CC1(C)[C@H](C=C(Cl)Cl)[C@@H]1C(=O)O[C@@H](C#N)c1cccc(Oc2ccccc2)c1
Potency: inactive

Clc1ccccc1N1CCNCC1
Potency: inactive

CCOP(=S)(S)OCC
Potency: inactive

O=C(CCCN1CCC(n2c(=O)[nH]c3ccccc32)CC1)c1ccc(F)cc1
Potency: inactive

CC(C)(C)C(O)C(Oc1ccc(Cl)cc1)n1cncn1 (stereo not drawn)
Potency: inactive

O=[N+]([O-])c1cccc2cccnc12
Potency: inactive

Cc1ccc(N(SC(F)(Cl)Cl)S(=O)(=O)N(C)C)cc1
Potency: inactive

CNNC
Potency: inactive

CC(C)N(Cc1ccccc1)C(=O)C(C)(C)C
Potency: inactive

CN1[C@@H]2CC[C@H]1CC(OC(=O)c1cc(Cl)cc(Cl)c1)C2 (stereo partly drawn)
Potency: inactive

CC1Sc2c(C(=O)O)c(=O)c3cc(F)c(N4CCNCC4)cc3n21 (stereo not drawn)
Potency: inactive

N#CCCl
Potency: inactive

CCOP(=S)(OCC)Oc1cc(-c2ccccc2)on1
Potency: inactive

CCN(CC)C(=O)[C@@H]1C=C2c3cccc4[nH]cc(c34)C[C@H]2N(C)C1
Potency: inactive

O=c1[nH]c2ccccc2n1C1CCNCC1
Potency: inactive

CC(C)CC(C)N (stereo not drawn)
Potency: inactive

COC(N)=O
Potency: inactive

CCC[N+](CCC)(CCC)CCC
Potency: inactive

COP(N)(=S)OC
Potency: inactive

O=C(N[C@H]1CN2CCC1CC2)c1cc2ccoc2cn1
Potency: inactive

CC1(c2ccc(Oc3ccccc3)cc2)OC(=O)N(Nc2ccccc2)C1=O (stereo not drawn)
Potency: inactive

COc1ccc2[nH]cc(CCN(C(C)C)C(C)C)c2c1
Potency: inactive

C#CC(O)(C=CCl)CC (stereo not drawn)
Potency: inactive

COP(=O)(OC)O/C(=C/Cl)c1cc(Cl)c(Cl)cc1Cl
Potency: inactive
